Data taken from the supplement of paper PMC9254222.
Whole data set: some 1,100 compounds, median “Wnt reporter firefly/Renilla luciferase ratio relative to plate median” near 1.1, cut for the highest 2% near 1.6. Only a selection was taken, and the highest values are over-represented in it overall.

Test system: HEK293T (UBE3A T485A transfected, BAR Wnt reporter)
Test: Wnt reporter firefly/Renilla luciferase ratio relative to plate median (fold (linear ratio)); higher = more Wnt/beta-catenin reporter activation
Conditions: 24 h
Method in brief: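 Each value averages four biological replicates in HEK293T cells grown at 4500 cells/well in DMEM with 10% FBS at 37°C and 5% CO2. The cells were transfected with a BAR firefly luciferase Wnt reporter, TK-Renilla and an expression plasmid, then four hours later robotically treated with the chemicals at 0.01–100 uM for 24 h. Dual-Glo luciferase signals were median-centred per plate, with the firefly/Renilla ratio reported as Wnt activity and raw Renilla as cell health.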

Row | SMILES | Wnt reporter firefly/Renilla luciferase ratio (concentration: 0.1 uM) | Wnt reporter firefly/Renilla luciferase ratio (concentration: 1 uM) | Wnt reporter firefly/Renilla luciferase ratio (concentration: 10 uM) | Wnt reporter firefly/Renilla luciferase ratio (concentration: 100 uM) | Wnt reporter firefly/Renilla luciferase ratio (concentration: 0.01 uM)
1 | [Cl-].[Li+] | 0.845 | 0.926 | 0.875 | 1.27 | 0.768
2 | CC(C)CCO [Isopentyl alcohol] | 1.15 | 0.978 | 1.1 | 1.03 | 
3 | CCCCCCCCCCCCc1ccccc1 [Dodecylbenzene] | 1.06 | 1.03 | 1.08 | 0.984 | 
4 | O=C1c2c(O)cccc2Cc2cccc(O)c21 [Anthralin] | 0.825 | 1.04 | 1.46 | 0.798 | 
5 | Cl.NCC1(Cc2noc(=O)[nH]2)CCCCC1 | 0.992 | 0.928 | 0.857 | 1.16 | 
6 | O=c1c(-c2ccc(O)cc2)coc2cc(O)cc(O)c12 [Genistein] | 1.45 | 1.16 | 0.958 | 0.631 | 1.71
7 | CN1CCC[C@H]1c1cccnc1 [Nicotine] | 1.15 | 1.19 | 1.12 | 1.18 | 
8 | CCN(CC)CCNc1ccc(CNC=O)c2sc3ccc(OC)cc3c(=O)c12 | 1.79 | 0.887 | 0.373 |  | 
9 | O=c1c(O)c(-c2ccc(O)c(O)c2)oc2cc(O)cc(O)c12 [Quercetin] | 1.1 | 1.09 | 1.38 |  | 
10 | CCCCC(CC)CO (stereo unspecified) [2-Ethyl-1-hexanol] | 0.976 | 0.988 | 1.62 | 0.964 | 
11 | COc1ccc(C(=O)Nc2nc3ccccc3c(NCc3ccccc3)c2C#N)cc1 | 1.27 | 1.14 | 0.744 | 0.357 | 
12 | CCCCC(CC)COP(=O)(OCC(CC)CCCC)OCC(CC)CCCC (stereo unspecified) [Tris(2-ethylhexyl) phosphate] | 0.978 | 1.17 | 1.11 | 0.917 | 
13 | NC(CCCP(=O)(O)O)C(=O)O (racemic) | 1.19 | 0.925 | 0.918 | 1.69 | 1.35
14 | c1ccc2c(c1)-c1cccc3c1c-2cc1ccccc13 [Benzo(b)fluoranthene] | 1.22 | 1.22 | 1.45 | 1.45 | 
15 | C[C@]12CC[C@@H]3c4ccc(O)cc4CC[C@H]3[C@@H]1CC[C@H]2O [17alpha-Estradiol] | 0.699 | 1.04 | 0.715 |  | 
16 | CC1(C)C(=O)N(Cl)C(=O)N1Cl [1,3-Dichloro-5,5-dimethylhydantoin] | 0.845 | 0.849 | 0.887 | 1.63 | 
17 | CN(C)[C@@H]1C(O)=C(C(N)=O)C(=O)[C@@]2(O)C(O)=C3C(=O)c4c(O)cccc4[C@@](C)(O)[C@H]3[C@H](O)[C@@H]12.Cl [Oxytetracycline hydrochloride] | 1.09 | 1.03 | 0.562 | 0.0778 | 
18 | c1ccc(Nc2ccccc2)cc1 [Diphenylamine] | 1.08 | 1.19 | 1.18 | 1.24 | 1.05
19 | O=c1[nH]c2ccc(S(=O)CCN3CCC(Cc4ccc(F)cc4)CC3)cc2o1 (stereo unspecified) [Besonprodil] | 1.11 | 0.965 | 0.993 | 0.313 | 
20 | NC(=O)N1C(=O)C(C(=O)c2cc(Cl)cs2)c2cc(F)c(Cl)cc21 (stereo unspecified) | 0.988 | 0.996 | 1.38 | 1.26 | 

Row | SMILES | Wnt reporter firefly/Renilla luciferase ratio (concentration: 0.1 uM) | Wnt reporter firefly/Renilla luciferase ratio (concentration: 1 uM) | Wnt reporter firefly/Renilla luciferase ratio (concentration: 10 uM) | Wnt reporter firefly/Renilla luciferase ratio (concentration: 100 uM) | Wnt reporter firefly/Renilla luciferase ratio (concentration: 0.01 uM)
21 | C[C@@H]1C[C@H]2[C@@H]3CCC4=CC(=O)C=C[C@]4(C)[C@@]3(F)[C@@H](O)C[C@]2(C)[C@@]1(O)C(=O)COP(=O)([O-])[O-].[Na+].[Na+] [Dexamethasone sodium phosphate] | 1.15 | 1.09 | 1.2 | 0.968 | 
22 | Cc1ccc2ncccc2c1 [6-Methylquinoline] | 0.931 | 0.836 | 1.29 | 1.81 | 
23 | O=c1c(-c2ccc(O)cc2)coc2cc(O)ccc12 [Daidzein] | 1.11 | 1.11 | 1.12 | 0.372 | 
24 | C=CC(=C)CCC=C(C)C [Myrcene] | 1.05 | 0.768 | 1.02 | 1.15 | 
25 | COC(=O)CC(=O)OC [Dimethyl malonate] | 1.02 | 1.16 | 0.907 | 1.28 | 
26 | c1ccc2[nH]c(-c3cscn3)nc2c1 [Thiabendazole] | 1.03 | 1.08 | 1.27 | 1.24 | 1.24
27 | CCOC(=O)c1ccc(O)cc1 [Ethylparaben] | 0.886 | 0.966 | 0.941 | 0.734 | 
28 | CC/C(=C(/CC)c1ccc(O)cc1)c1ccc(O)cc1 [Diethylstilbestrol] | 0.897 | 0.807 | 0.741 | 0.205 | 
29 | c1ccc2ncccc2c1 [Quinoline] | 0.857 | 1.13 | 1.43 | 1.26 | 
30 | Cc1ncc([C@@H](CCCCCCc2ccc3c(n2)NCCC3)CC(=O)O)cn1 | 1.25 | 1.42 | 1.78 | 1.55 | 
31 | OCCNCCO [Diethanolamine] | 1.17 | 0.992 | 1.4 | 2.49 | 
32 | C1N2CN3CN1CN(C2)C3 [Methenamine] | 1.17 | 1.16 | 1.23 | 1.71 | 
33 | CC(C)(C)c1cc(/C=C2\SC(=N)NC2=O)cc(C(C)(C)C)c1O.CS(=O)(=O)O [Darbufelone mesylate] | 1.11 | 0.907 | 1.28 |  | 
34 | O=C([O-])c1[nH]n(-c2ccc(S(=O)(=O)[O-])cc2)c(=O)c1/N=N/c1ccc(S(=O)(=O)[O-])cc1.[Na+].[Na+].[Na+] [FD&C Yellow 5] | 1.26 | 0.877 | 1.26 | 1.86 | 
35 | CC(=O)OC/C=C(\C)CCC=C(C)C [Geranyl acetate] | 1.1 | 0.97 | 1.27 | 1.23 | 
36 | Cc1cnc(-c2cnc(NCCNc3ccc(C#N)cn3)nc2-c2ccc(Cl)cc2Cl)[nH]1 | 1.5 | 5.86 | 128 |  | 1.03
37 | Cc1nc(-c2ccc3c(c2)CCN(CCC2CCC(NC(=O)/C=C/c4ccc(F)cc4)CC2)CC3)no1.Cl (stereo unspecified) | 1.22 | 0.948 | 0.916 | 0.983 | 
38 | COCCOC[C@H](CC1(C(=O)N[C@H]2CC[C@@H](C(=O)O)CC2)CCCC1)C(=O)Oc1ccc2c(c1)CCC2 [Candoxatril] | 1.15 | 1.05 | 1 | 0.894 | 
39 | O=C(O)c1cc(/N=N/c2ccc(S(=O)(=O)Nc3ccccn3)cc2)ccc1O [Sulfasalazine] | 0.944 | 0.993 | 1.33 | 3.01 | 
40 | Cc1occc1C(=O)Nc1ccc(C(=O)N2CCC(F)(F)/C(=C\C(=O)N3CCC(N4CCCCC4)CC3)c3ccccc32)cc1.Cc1occc1C(=O)Nc1ccc(C(=O)N2CCC(F)(F)/C(=C\C(=O)N3CCC(N4CCCCC4)CC3)c3ccccc32)cc1.O=C(O)/C=C/C(=O)O | 1.22 | 0.982 | 0.94 |  | 

Row | SMILES | Wnt reporter firefly/Renilla luciferase ratio (concentration: 0.1 uM) | Wnt reporter firefly/Renilla luciferase ratio (concentration: 1 uM) | Wnt reporter firefly/Renilla luciferase ratio (concentration: 10 uM) | Wnt reporter firefly/Renilla luciferase ratio (concentration: 100 uM) | Wnt reporter firefly/Renilla luciferase ratio (concentration: 0.01 uM)
41 | Oc1ccc(O)cc1 [Hydroquinone] | 0.941 | 0.865 | 0.902 | 0.377 | 
42 | CCCCc1oc2ccccc2c1C(=O)c1cc(I)c(OCCN(CC)CC)c(I)c1.Cl [Amiodarone hydrochloride] | 1.18 | 1.09 | 1 | 1.11 | 
43 | CC1(C)C(=O)N(Br)C(=O)N1Br [1,3-Dibromo-5,5-dimethylhydantoin] | 0.79 | 1.01 | 1.06 | 1.25 | 
44 | CC(C)(c1cc(Br)c(O)c(Br)c1)c1cc(Br)c(O)c(Br)c1 [3,3',5,5'-Tetrabromobisphenol A] | 1.05 | 0.95 | 1.03 | 0.332 | 
45 | CCCCCCC(CCCCCCCCCCC(=O)OCC(COC(C)=O)OC(C)=O)OC(C)=O (stereo unspecified) [Grinstad Soft-N-Safe] | 0.94 | 1.29 | 1.08 | 1.54 | 
46 | COc1cc(S(=O)(=O)[O-])c(C)cc1/N=N/c1c(O)ccc2cc(S(=O)(=O)[O-])ccc12.[Na+].[Na+] | 1.19 | 1 | 1.45 | 2.21 | 
47 | COc1ccc([N+](=O)[O-])cc1N [2-Methoxy-5-nitroaniline] | 0.964 | 0.988 | 1.04 | 1.14 | 
48 | CC(C)c1cccc(C(C)C)c1 [1,3-Diisopropylbenzene] | 1.14 | 0.929 | 1.33 | 1.5 | 
49 | CC(C)NCC(O)c1ccc(O)c(O)c1.Cl (stereo unspecified) [Isoproterenol hydrochloride] | 1.1 | 1.23 | 1.15 | 0.309 | 
50 | CC(C)=CCCC(C)CCO (stereo unspecified) [Citronellol] | 1.07 | 0.904 | 1.18 | 1.64 | 
51 | CS(=O)(=O)c1ccc([C@@H](CC2CCCC2)C(=O)Nc2cnccn2)cc1Cl | 1.12 | 1.16 | 0.922 | 0.278 | 
52 | O=S(=O)([O-])c1ccc(/N=N/c2c(O)ccc3cc(S(=O)(=O)[O-])ccc23)cc1.[Na+].[Na+] [FD&C Yellow 6] | 1.08 | 0.966 | 1.22 | 2.05 | 
53 | CN(C)[C@@H]1C(O)=C(C(N)=O)C(=O)[C@@]2(O)C(O)=C3C(=O)c4c(O)cccc4[C@@](C)(O)[C@H]3C[C@@H]12 [Tetracycline] | 1.15 | 1.17 | 1.43 | 0.703 | 
54 | C[C@]12CC[C@@H]3c4ccc(O)cc4CC[C@H]3[C@@H]1CC[C@@H]2O [17beta-Estradiol] | 0.999 | 0.932 | 0.591 |  | 
55 | CCCCC(CC)COC(=O)CCCCCCCCC(=O)OCC(CC)CCCC (stereo unspecified) [Bis(2-ethylhexyl) decanedioate] | 0.935 | 1.08 | 1.07 | 1.12 | 
56 | Cc1ccc(C)c(C)c1 [1,2,4-Trimethylbenzene] | 0.982 | 0.965 | 0.884 | 1.09 | 
57 | C/C=C/c1ccc(OC)cc1 [(E)-Anethole] | 1.22 | 0.971 | 1.15 | 1.58 | 
58 | CN(C)[C@@H]1C(O)=C(C(N)=O)C(=O)[C@@]2(O)C(O)=C3C(=O)c4c(O)cccc4[C@@](C)(O)[C@H]3[C@H](O)[C@@H]12.O.O [Oxytetracycline dihydrate] | 2.3 | 1.22 | 1.34 | 0.951 | 1.55
59 | Oc1ccc2ccccc2c1/N=N/c1ccccc1 [C.I. Solvent Yellow 14] | 1.12 | 1.2 | 1.14 | 1.37 | 
60 | CC1CCC(NC(=O)N(CCCl)N=O)CC1 (stereo unspecified) [Semustine] | 0.921 | 0.986 | 0.864 | 0.475 | 1.09
